PubChem BioAssay AID2553 (Johns Hopkins Ion Channel Center, 2010)
The campaign covered roughly 310,000 compounds. About 3,300 (1.1%) were called active. The sample holds actives, similar compounds and a random draw of the others, so the mix is not that of the screen.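 The calls were made as follows: active = B-score under library mean minus 3 SD, initial fluorescence not abnormally high, positive integrated signal ratio; inactive = the rest.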

Molecular target: Short transient receptor potential channel 6 (Mus musculus) (UniProt Q61143)
Sequence (Q61143 whole entry, looked up): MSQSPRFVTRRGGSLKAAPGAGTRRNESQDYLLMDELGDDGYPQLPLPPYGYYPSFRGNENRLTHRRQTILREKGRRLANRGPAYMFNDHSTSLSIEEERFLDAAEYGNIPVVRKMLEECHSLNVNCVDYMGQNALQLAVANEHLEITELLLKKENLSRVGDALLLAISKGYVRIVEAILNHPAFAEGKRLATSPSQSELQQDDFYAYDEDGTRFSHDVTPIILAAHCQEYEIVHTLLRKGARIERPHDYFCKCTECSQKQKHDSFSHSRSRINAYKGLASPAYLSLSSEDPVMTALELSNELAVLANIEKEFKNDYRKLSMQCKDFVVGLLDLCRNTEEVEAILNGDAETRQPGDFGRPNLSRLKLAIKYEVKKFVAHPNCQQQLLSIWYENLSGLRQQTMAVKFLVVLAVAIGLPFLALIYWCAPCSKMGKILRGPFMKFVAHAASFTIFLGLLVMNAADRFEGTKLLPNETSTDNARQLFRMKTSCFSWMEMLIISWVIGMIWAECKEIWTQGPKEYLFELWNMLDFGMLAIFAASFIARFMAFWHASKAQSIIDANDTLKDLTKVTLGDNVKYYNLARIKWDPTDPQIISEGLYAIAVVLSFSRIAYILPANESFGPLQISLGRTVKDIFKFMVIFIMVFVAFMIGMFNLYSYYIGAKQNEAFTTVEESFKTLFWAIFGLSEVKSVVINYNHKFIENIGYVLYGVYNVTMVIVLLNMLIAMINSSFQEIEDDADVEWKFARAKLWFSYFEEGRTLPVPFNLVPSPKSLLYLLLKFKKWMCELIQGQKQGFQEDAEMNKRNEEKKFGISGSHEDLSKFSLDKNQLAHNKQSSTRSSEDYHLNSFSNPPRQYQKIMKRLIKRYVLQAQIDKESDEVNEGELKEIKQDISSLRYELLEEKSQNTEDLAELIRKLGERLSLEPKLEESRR
Assay: mouse TRPC6 channel inhibitors, primary screen, cell-based, HEK293, membrane potential dye (AID 2553);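 as to B-score: B-score derived from integrated fluorescence ratio over the kinetic read; more negative B-score means stronger inhibition of depolarization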
Details: ACh-evoked depolarization, at 10 µM; active compounds read low

Structure (SMILES) | B-score
COc1ccc(NC(=S)N2N=CCC2c2ccccc2)cc1 (stereo not drawn) | inactive
CN(C)c1ccc(C2N(C)C(=O)c3ccccc3N2C)cc1 (stereo not drawn) | -7.38 (active)
Cc1cc2c(cc1S(=O)(=O)CCC(=O)NCc1ccccc1)OCC(=O)N2 | inactive
O=S(=O)(c1ccc(Br)c2ccccc12)N1CCOCC1 | inactive
CC(Sc1nnc(CNC(=O)c2ccccc2F)n1C)C(=O)Nc1nccs1 (stereo not drawn) | inactive
O=C(NCc1ccccc1Cl)C(=O)NCC1CCCN1S(=O)(=O)c1cccs1 (stereo not drawn) | inactive
Cc1ccc(NC(=S)N(CCN2CCCCC2)Cc2ccco2)cc1C | inactive
Cc1nc(N=C(N)N)nc2c(C)cccc12 | -7.08 (active)
COc1ccccc1C1CCN(c2ccc([N+](=O)[O-])cn2)CC1 | inactive
COc1ccc(CNC(=O)c2cc3c(=O)n4ccccc4nc3n(CC3CCCO3)c2=N)cc1 (stereo not drawn) | -7.34 (active)
COc1ccc(/C=C/C(=O)OCC(=O)NCc2cccs2)cc1OC | inactive
COc1ccc(OC)c(CNC(=O)Cn2nc(C)c3c(C)n(-c4ccc(C)cc4)nc3c2=O)c1 | inactive
C#CC(CCN1CCCCC1)(OC)c1ccccc1 (stereo not drawn) | inactive
Cc1nnc(SCC(=O)NCCOc2ccc(Cl)cc2)n1-c1ccccc1 | inactive
Cc1nn(-c2ccc([N+](=O)[O-])cc2)c(N)c1-c1ccccc1 | inactive
CC(=O)OC(C(=O)NC1CCCCC1)c1ccccc1 (stereo not drawn) | inactive
CCc1nnc(NC(=O)CSc2nnnn2-c2cccc(C(C)=O)c2)s1 | inactive
CCc1ccc(OCC(=O)N(Cc2ccccc2)C2CCS(=O)(=O)C2)cc1 (stereo not drawn) | -6.07 (active)
CCn1cc(C(=O)OCC(=O)Nc2cccc(C)c2)c(=O)c2ccc(C)nc21 | inactive
O=C(NCCN1CCOCC1)c1ccc2c(c1)N(Cc1ccc(Cl)cc1)CCS2 | inactive
Cn1nnnc1SCC(=O)N1CCN(C(c2ccccc2)c2ccccc2)CC1 | inactive
CC(C)c1ccc(OCC(O)Cn2cnc3ccccc32)cc1 (stereo not drawn) | -9.55 (active)
O=C(NCc1ccncc1)NC12CC3CC(CC(C3)C1)C2 | inactive

Structure (SMILES) | B-score
CCOC(=O)CCc1c(C)c(C#N)c2[nH]c3ccccc3n2c1=O | inactive
Cc1nc(-c2ccc(F)cc2)c(CC(=O)Nc2cccc(S(=O)(=O)N3CCOCC3)c2)s1 | inactive
N=c1c2c3c(sc2ncn1CCCN1CCOCC1)CCCCC3 | -5.61 (active)
Cc1ccc(F)cc1NC(=O)N1CCCN(c2ccc(C(F)(F)F)cn2)CC1 | inactive
CCC(C)(C)NC(=O)CN(C(=O)CCC(=O)Nc1cc(C)ccn1)c1ccc2c(c1)OCCO2 | inactive
CC(C)C(=O)N1CC(=O)Nc2ccc(F)cc2C1c1ccc(F)cc1 (stereo not drawn) | inactive
CCNC(=O)Nc1ccc(S(=O)(=O)Nc2cnc(C)nc2C)cc1 | inactive
CC(C)CNC(=S)Nc1ccc(F)cc1 | inactive
CCOc1ccc(C(=O)N(Cc2ccc(N(C)C)cc2)C2CCS(=O)(=O)C2)cc1 (stereo not drawn) | inactive
CCc1ccccc1NC(=O)CSc1nnc([C@@H](NC(=O)OC(C)(C)C)C(C)CC)o1 (stereo partly drawn) | inactive
N#C/C(=C1/CCCN1)c1ccccn1 | inactive
O=C1C2N=NN(CC(=O)N3N=C(c4cccc5ccccc45)CC3c3ccccc3)C2C(=O)N1c1ccccc1 (stereo not drawn) | inactive
COc1ccc(CN2C3CCCC2CC(NC(=O)c2cccc(F)c2)C3)cc1 (stereo not drawn) | inactive
CN(C)c1cc(N)c2ccccc2n1 (tested in a mixture with another compound) | -9.26 (active)
O=C(NCCCN1CCCCC1)C1CCCN(c2ncnc3c2nc2n3CCCCC2)C1 (stereo not drawn) | inactive
COc1ccc(OCc2cc(C(=O)N3CCCC3)no2)c2ccccc12 | inactive
Cc1nc(C(=O)NCc2ccccc2)sc1C1(C)CC(c2cccnc2)=NO1 (stereo not drawn) | -5.44 (active)
CCOC(=O)N1CCN(CCC(=O)Nc2cc(OC)ccc2OC)CC1 | inactive
CN(C(=O)COc1nnc(-c2cccs2)c(-c2cccs2)n1)c1ccccc1 | inactive
Cc1cccc(NS(=O)(=O)c2ccc(-c3cnc(C4CC4)o3)cc2)c1 | inactive
O=C(NN1C(=O)C2C3C=CC(C3)C2C1=O)c1ccco1 (stereo not drawn) | inactive
c1ccc2c(c1)OCCOCCOCCO2 | inactive
CC(=O)c1ccc(S(=O)(=O)Nc2ccc(C(=O)NCC(c3ccccc3)N(C)C)cc2)cc1 (stereo not drawn) | inactive

Structure (SMILES) | B-score
Cc1cc(C)c2nc3nc(C)cc(C)c3c(N)c2c1 | -5.04 (active)
COC(=O)c1c(NC(=O)c2ccc(S(=O)(=O)N3CCOCC3)cc2)sc2c1CCN(C(C)C)C2 | -5.88 (active)
O=C(Nc1cccc(Cl)c1)c1cc([N+](=O)[O-])ccc1N1CCN(CCO)CC1 | inactive
O=[N+]([O-])c1ccccc1/C=C/CN1CCCC(CO)C1 (stereo not drawn) | inactive
CCC1=NN(C(=O)Cc2ccc([N+](=O)[O-])cc2)C(O)(c2ccc(Br)cc2)C1 (stereo not drawn) | inactive
O=C(CNc1cccc(S(=O)(=O)N2CCCCC2)c1)Nc1ccccc1F | inactive
Cc1ccccc1N1C(=O)C2ON(c3ccccc3)C(c3ccncc3)C2C1=O (stereo not drawn) | inactive
Cc1c(CCOC(=O)CC23CC4CC(CC(C)(C4)C2)C3)sc[n+]1Cc1ccc([N+](=O)[O-])cc1 | -5.88 (active)
CCOc1cc(-c2conc2N)cc(OCC)c1OCC | inactive
CN(Cc1cccc2ncccc12)C(=O)CC1C(=O)NCCN1Cc1ccc(F)cc1 (stereo not drawn) | inactive
O=C(NC(Nc1nc2ccc([N+](=O)[O-])cc2s1)(C(F)(F)F)C(F)(F)F)c1ccccc1 | -10.2 (active)
CC1CCCN(CC(=O)Nc2cc(Cl)ccc2Oc2ccccc2)C1 (stereo not drawn) | inactive
Cc1ccn(CC(=O)N2N=C(C(F)F)CC2(O)C(F)F)n1 (stereo not drawn) | inactive
O=C(NCCN1CCOCC1)c1cc(-c2cccs2)nc2ccccc12 | inactive
CCc1ccccc1NC(=O)CSc1nnc([C@@H](NC(=O)OC(C)(C)C)C(C)C)o1 | inactive
OCCN1CCN(c2nnc(-c3ccccc3)c3ccccc23)CC1 | inactive
O=S(=O)(c1ccc(Cl)s1)N1CCC2(CC1)OCCO2 | inactive
CCCCOc1ccc(CSC(=N)N)cc1[N+](=O)[O-] | -6.92 (active)
COCC1CCN(C(=O)C2CCC(=O)N(Cc3cccc(C(F)(F)F)c3)C2)CC1 (stereo not drawn) | inactive
Cc1cc(OCC(=O)N(C)c2c(N)n(Cc3ccccc3)c(=O)[nH]c2=O)c(C(C)C)cc1Cl | inactive
Cc1nc(-c2ccccc2)sc1C1(C)CC(c2cccnc2)=NO1 (stereo not drawn) | inactive
COc1ccc(C(C#N)Nc2ccc(C)cc2)cc1 (stereo not drawn) | inactive
